From PubChem BioAssay (Tox21) come the findings set out here.

Structures are written as SMILES. Records with an inconclusive call do not appear. Activity calls are given as the source filed them. Unless noted, calls come from the whole dose curve; as a rule, active = well fitted curve in the direction sought with a large enough effect in the repeat runs; inconclusive = weak or mixed curves; inactive = no such curve, though single readings can be large; an effect the other way counts as inactive or inconclusive. Positions of bridges follow the written chain, without caps; N, C: chain ends. Non-standard residues stand in square brackets, D forms with d. Residues, ends and D or L forms follow the SMILES beside them. ξ: configuration not given here. *: point of attachment. d(aThr) = C[C@@H](O)[C@@H](N)C(=O)O; ξThr(3R) = C[C@@H](O)C(N)C(=O)O; X3 = CC[C@@H](C)CCCCC(=O)*; dDab = NCC[C@@H](N)C(=O)O

The nature of assay [1]: qHTS assay to identify small molecule antagonists of the glucocorticoid receptor (GR) signaling pathway - cell viability counter screen (AID 720693). Note: nearly all actives have a fitted effect of over 55% in size. Note: potency is the fitted concentration of half-maximal effect.
The nature of assay [2]: qHTS assay for identifying genotoxic compounds that show differential cytotoxicity against isogenic chicken DT40 cell lines with known DNA damage response pathways - wild type cell line (AID 743012). Note: nearly all actives have a fitted effect of over 60% in size. Note: potency is the fitted concentration of half-maximal effect. Summed up: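 Parental DNA repair-proficient DT40 cells, 300 per well, were pre-incubated ~0.5 h at 37 C/5% CO2, pin-dosed with compounds in DMSO, then incubated 40 h. Viability was read as CellTiter-Glo luminescence after 30 min at room temperature.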
A general note: Quantitative high-throughput screening tests each substance at several concentrations.

A short description of assay [3]: qHTS assay for identifying genotoxic compounds that show differential cytotoxicity against isogenic chicken DT40 cell lines with known DNA damage response pathways - Rad54/Ku70 mutant cell line (AID 743015). Note: nearly all actives have a fitted effect of over 60% in size. Note: potency is the fitted concentration of half-maximal effect.
The nature of assay [4]: qHTS assay to identify small molecule antagonists of the androgen receptor (AR) signaling pathway - cell viability counter screen (AID 743033; note: nearly all actives have a fitted effect of over 45% in size).
Assay [5] in a line: qHTS assay to identify small molecule antagonists of the androgen receptor (AR) signaling pathway using the MDA cell line - cell viability counter screen (AID 743041; note: nearly all actives have a fitted effect of over 45% in size). Summed up: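 MDA-kb2 AR-luc cells (MMTV-luciferase, AR/GR responsive) treated with compounds plus R1881 agonist for 16 h at 37C. CellTiter-Fluor added at 15.5 h; fluorescence read after 30 min in the same wells.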

For assay [6], the target named is Androgen receptor (Homo sapiens) (UniProt P10275). The assay can be described thus: qHTS assay to identify small molecule antagonists of the androgen receptor (AR) signaling pathway (AID 743035; active = well fitted inhibition curve with a large enough effect in the signal ratio in the repeat runs, not every such curve was filed as active; the % refers to the signal ratio). In a few lines: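 HEK293 cells stably carrying a UAS-driven beta-lactamase reporter (AR-UAS-bla GripTite) were plated for 4 h at 37C, then given compound and the agonist R1881 and incubated 16 h. Reporter activity was read by LiveBLAzer B/G FRET fluorescence after 2 h at room temperature.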

Assay [7] shares this target. Nature of the assay: qHTS assay to identify small molecule agonists of the androgen receptor (AR) signaling pathway (AID 743036; active = well fitted activation curve with a large enough effect in the signal ratio in the repeat runs, with a control signal flat, not every such curve was filed as active; the % refers to the signal ratio). Summed up:
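Quantitative HTS of the Tox21 10K library in HEK293 cells bearing a stably integrated UAS-controlled beta-lactamase reporter. Compound exposure lasted 16 h at 37C. Reporter activity was detected by FRET substrate fluorescence after 2 h at room temperature.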

Assay [8] shares this target. The assay can be described thus: qHTS assay to identify small molecule agonists of the androgen receptor (AR) signaling pathway using the MDA cell line (AID 743040; note: nearly all actives have a fitted effect of over 20% in size). Summed up: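 MDA-kb2 breast carcinoma cells carrying MMTV-luciferase (responsive to AR and GR), plated 5 h then treated 16 h with compounds at 37C, 0% CO2. Read-out was ONE-Glo luminescence after 30 min at room temperature.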

The target is the same in assay [9]. The assay can be described thus: qHTS assay to identify small molecule antagonists of the androgen receptor (AR) signaling pathway using the MDA cell line (AID 743042; note: nearly all actives have a fitted effect of over 55% in size). In a few lines:
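MDA-kb2 breast carcinoma cells carrying MMTV-luciferase (AR/GR responsive) were co-treated with compounds and the agonist R1881 for 16 h at 37C. Inhibition read as ONE-Glo luminescence; CellTiter-Fluor fluorescence measured in parallel for cytotoxicity.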

Sequence of Androgen receptor (Homo sapiens) (P10275 whole entry, looked up): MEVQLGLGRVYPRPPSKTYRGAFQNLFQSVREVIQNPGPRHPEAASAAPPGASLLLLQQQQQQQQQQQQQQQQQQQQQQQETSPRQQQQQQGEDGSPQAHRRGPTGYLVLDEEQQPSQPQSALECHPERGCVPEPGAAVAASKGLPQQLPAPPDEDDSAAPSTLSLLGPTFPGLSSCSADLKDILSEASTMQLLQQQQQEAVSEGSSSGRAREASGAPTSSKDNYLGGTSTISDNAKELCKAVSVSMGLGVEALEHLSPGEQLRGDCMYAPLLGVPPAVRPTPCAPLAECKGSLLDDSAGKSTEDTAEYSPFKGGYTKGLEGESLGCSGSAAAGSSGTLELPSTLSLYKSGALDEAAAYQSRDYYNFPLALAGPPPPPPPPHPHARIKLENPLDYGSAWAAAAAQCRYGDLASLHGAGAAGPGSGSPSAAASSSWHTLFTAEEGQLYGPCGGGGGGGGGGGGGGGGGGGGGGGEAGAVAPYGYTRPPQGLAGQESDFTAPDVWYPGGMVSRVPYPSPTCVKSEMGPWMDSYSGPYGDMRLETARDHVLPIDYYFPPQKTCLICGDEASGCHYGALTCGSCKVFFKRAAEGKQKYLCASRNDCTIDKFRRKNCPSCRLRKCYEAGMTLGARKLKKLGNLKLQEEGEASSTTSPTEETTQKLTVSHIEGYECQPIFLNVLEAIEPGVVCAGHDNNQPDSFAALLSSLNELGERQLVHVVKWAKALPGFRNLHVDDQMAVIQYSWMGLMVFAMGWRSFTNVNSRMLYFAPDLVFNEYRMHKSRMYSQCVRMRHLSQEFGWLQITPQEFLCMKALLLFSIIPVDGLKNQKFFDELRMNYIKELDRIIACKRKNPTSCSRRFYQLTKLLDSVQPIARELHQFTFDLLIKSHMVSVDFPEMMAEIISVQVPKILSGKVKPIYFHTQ

As to `CCCCC(=O)O[C@H]1CC[C@H]2[C@@H]3CCc4cc(O)ccc4[C@H]3CC[C@]12C`, the Potency result in assay [1], in [4] and in [5] was “inactive” throughout. Also, the Potency in [2] was 18.8 µM (active); in [3], 16.8 µM (active).
As for `Nc1nc(=O)n([C@@H]2CS[C@H](CO)O2)cc1F`, the Potency result in assay [1], in [2], in assay [3], in assay [4] and in assay [5] was “inactive” throughout.
Regarding `[O]=[Bi][O][Bi]=[O]`, the Potency entry in assay [1], in [2], in assay [3], in assay [6], in assay [7] and in assay [8] was “inactive” each time. Also, the Potency entry in assay [5] and in assay [9] was “inactive” each time.
Turning to `Cn1nnnc1SCC1=C(C(=O)O)N2C(=O)[C@@H](NC(=O)[C@H](OC=O)c3ccccc3)[C@H]2SC1`, the Potency entry in [1], in [2], in assay [3], in [4] and in assay [5] was “inactive” in each case.
With `CCCC(=O)Nc1c(I)cc(I)c(CC(CC)C(=O)O)c1I` (stereo unspecified), the Potency result in assay [1], in assay [2], in [3], in assay [4] and in [5] was “inactive” in each case.
Regarding `O=[N+]([O-])O[C@@H]1CO[C@H]2[C@@H]1OC[C@@H]2O`, the Potency result in [1], in [2], in assay [3], in [4] and in assay [5] was “inactive” each time.
Regarding `O=C(O)c1cccc(/C=C2/C[C@@H]3[C@@H](/C=C/[C@@H](O)C4CCCCC4)[C@H](O)C[C@@H]3O2)c1`, the Potency result in assay [1], in assay [2], in assay [3], in assay [6], in [8] and in assay [5] was “inactive” each time. The Potency result in assay [9] was “inactive”.
Take `C=C(NC(=O)C(=C)NC(=O)c1csc(C2=N[C@@H]3c4csc(n4)[C@H]4NC(=O)c5csc(n5)[C@H]([C@](C)(O)[C@@H](C)O)NC(=O)[C@H]5CSC(=N5)C(=CC)NC(=O)C([C@@H](C)O)NC(=O)c5csc(n5)[C@]3(CC2)NC(=O)[C@H](C)NC(=O)C(=C)NC(=O)[C@H](C)NC(=O)C([C@@H](C)CC)NC2C=Cc3c([C@H](C)O)cc(nc3C2O)C(=O)O[C@@H]4C)n1)C(N)=O` (stereo partly specified): the Potency entry in assay [1] and in assay [8] was “inactive” each time. In addition, the Potency was 2.54 µM (active) in assay [2] and 4.03 µM (active) in [3].
For the compound `CO/N=C(\C(=O)N[C@@H]1C(=O)N2C(C(=O)O)=C(CSC(=O)c3ccco3)CS[C@H]12)c1csc(N)n1`, the Potency entry in assay [1], in assay [2], in assay [3], in [6], in [7] and in assay [8] was “inactive” throughout. The Potency entry in assay [5] and in assay [9] was “inactive” throughout.
For the compound `COc1c(O[C@@H]2O[C@H](CO)[C@@H](O)[C@H](O)[C@H]2O)cc2c(c1OC)-c1ccc(SC)c(=O)cc1[C@@H](NC(C)=O)CC2`, the Potency result in assay [1], in [2], in assay [3], in assay [4] and in [5] was “inactive” throughout.
For the compound `CO[C@H]1C=CO[C@@]2(C)Oc3c(C)c(O)c4c(O)c(c5c(nc6cc(C)ccn65)c4c3C2=O)NC(=O)/C(C)=C\C=C[C@H](C)[C@H](O)[C@@H](C)[C@@H](O)[C@@H](C)[C@H](OC(C)=O)[C@@H]1C`, the Potency result in assay [1] and in [5] was “inactive” each time. Moreover, the Potency is 26.6 µM (active) in assay [2] and 29.8 µM (active) in assay [3].
Turning to `CC[C@H](C)[C@H]1O[C@]2(CC[C@@H]1C)C[C@@H]1C[C@@H](C/C=C(\C)[C@@H](O[C@H]3C[C@H](OC)[C@@H](O[C@H]4C[C@H](OC)[C@@H](O)[C@H](C)O4)[C@H](C)O3)[C@@H](C)/C=C/C=C3\CO[C@@H]4[C@H](O)C(C)=C[C@@H](C(=O)O1)[C@]34O)O2`, the Potency in assay [1] was 6.01 µM (active); in [2], 3.76 µM (active); in [3], 7.5 µM (active). In addition, the Potency result in [6], in assay [8] and in [9] was “inactive” throughout.
Consider `CC1=C(C(=O)OCCN(Cc2ccccc2)c2ccccc2)C(c2cccc([N+](=O)[O-])c2)C(P2(=O)OCC(C)(C)CO2)=C(C)N1` (stereo unspecified), for which the Potency entry in assay [1], in assay [4] and in [5] was “inactive” each time. Also, the Potency in assay [2] was 29.8 µM (active); in assay [3] it was 26.6 µM (active).
`Cc1nc(NS(=O)(=O)c2ccc(N)cc2)nc(C)c1Br`: the Potency entry in [1], in assay [2], in assay [3], in assay [4] and in [5] was “inactive” throughout.
Turning to `FCOC(C(F)(F)F)C(F)(F)F`, the Potency result in assay [1], in [2], in [3] and in assay [5] was “inactive” in each case.
Consider `CC[C@@H](C)CCCCC(=O)N[C@H](CCN)C(=O)N[C@@H](C(=O)N[C@H](CCN)C(=O)N[C@@H]1CCNC(=O)C([C@@H](C)O)NC(=O)[C@@H](CCN)NC(=O)[C@@H](CCN)NC(=O)[C@@H](CC(C)C)NC(=O)[C@@H](Cc2ccccc2)NC(=O)[C@@H](CCN)NC1=O)[C@@H](C)O` (stereo partly drawn) (X3-[dDab][d(aThr)][dDab][dDab][dDab][dF][dL][dDab][dDab][ξThr(3R)]; lactam 4-C), for which the Potency entry in assay [1], in [2], in [3], in assay [4] and in assay [5] was “inactive” throughout.
For the compound `CN(C)C=Nc1c(I)cc(I)c(CCC(=O)O)c1I`, the Potency result in assay [1], in assay [2], in assay [3], in assay [4] and in assay [5] was “inactive” in each case.
`CC(C(=O)O)c1ccc(N2Cc3ccccc3C2=O)cc1` (stereo unspecified): the Potency entry in [1], in assay [2], in assay [3], in assay [4] and in [5] was “inactive” each time.
With `COC(=O)CC[C@H](N)C(=O)O`, the Potency result in assay [1], in assay [2], in assay [3], in assay [4] and in assay [5] was “inactive” throughout.
As for `C=CCSSSCC=C`, the Potency result in assay [1], in assay [2], in assay [3], in assay [4] and in assay [5] was “inactive” each time.
For the compound `CN[C@@H]1[C@H](O[C@H]2[C@H](O[C@H]3[C@H](O)[C@@H](O)[C@H](N=C(N)N)[C@@H](O)[C@@H]3N=C(N)N)O[C@@H](C)[C@]2(O)C=O)O[C@@H](CO)[C@H](O)[C@H]1O`, the Potency result in [1], in assay [2], in assay [3], in assay [4] and in assay [5] was “inactive” each time.
